Drawing on the supplement of paper PMC6763611, this text covers growth inhibition for 38 compounds.

Structures are written as SMILES.

The first test relates to Plasmodium falciparum NF54. In words: growth inhibition relative to untreated control; higher = more inhibition. The conditions noted are these: 1 µM; minimal medium (MM); 72 h. Summed up:
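Growth inhibition was measured by SYBR Green fluorescence, normalised to untreated wells and corrected for background from uninfected erythrocytes. The parasites were P. falciparum NF54 ring stages (1% hematocrit, 1% parasitemia) exposed to single 5 μM or 1 μM doses of test compounds for 72 h at 37 °C, in either minimal RPMI or minimal RPMI containing 2.2 μM folate, 7.3 μM pABA, 7.3 μM pHBA, 111 μM tyrosine, 90 μM phenylalanine and tryptophan.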
`N#CCN(CCCCN1CCN(c2ccc(F)cc2)CC1)C(=O)OCc1ccccc1` came in with a growth inhibition of 7.66%.

`COc1cc(OC)cc(C(=O)NCC2Cc3cc(Cl)cc(-c4ccncc4)c3O2)c1` (stereo unspecified) returned a growth inhibition above 100%.

As for `CN1CCCC1CCO[C@](C)(c1ccccc1)c1ccc(Cl)cc1` (stereo partly specified), the growth inhibition was 94.5%.

In turn, `O=C(C1CCN(c2cc(-n3cccc3)ncn2)CC1)N1CCc2ccccc2C1` registered a growth inhibition of 5.57%.

In the case of `Brc1cncc(-c2cc(NCCCn3ccnc3)nc(-c3ccccc3)n2)c1`, the growth inhibition turned out to be 39.8%.

`O=C(NC1CCCCC1)N1CCN(Cc2ccc3c(c2)OCO3)CC1`: the growth inhibition was below 0%.

In turn, `CCNC(=O)C(C)Nc1nc(-c2cccnc2)nc2sc(C)c(C)c12` (stereo unspecified) returned a growth inhibition below 0%.

`CN(C)c1cc(NC(=O)Nc2ccccc2)c2ccccc2n1`: the growth inhibition turned out to be 95.6%.

As for `Nc1ncnc2c1ncn2C[C@@H](O)[C@@H](O)C(=O)O`, the growth inhibition was found to be 43%.

With `CCOC(=O)NC(=O)c1ccsc1NC(=O)c1nc2ccccc2s1`, the growth inhibition was below 0%.

Compound `O[C@@H](c1cc(C(F)(F)F)nc2c(C(F)(F)F)cccc12)[C@H]1CCCCN1` came in with a growth inhibition of 94.9%.

Compound `Cc1ccccc1CN1CCC(O)(c2ccc(Cl)c(C(F)(F)F)c2)CC1` registered a growth inhibition of 30%.

For `CC(=O)NCC1CN(c2ccc(-c3ccc(CO)cc3)c(F)c2)C(=O)O1` (stereo unspecified), the growth inhibition is 7.91%.

Turning to `CCOc1ccc2cc(-c3nn(C(C)(C)C)c(N)c3C(N)=O)cnc2c1`, the growth inhibition was found to be 18.1%.

Regarding `c1ccc2c(c1)CN(CC1CC1)CC1(CCN(Cc3c[nH]c4cnccc34)CC1)O2`, the growth inhibition was found to be 97.8%.

For the compound `COc1ccc(C2=NN(C3CCCCCC3)C(=O)[C@@H]3CC=CC[C@H]23)cc1OCCCCOc1ccc(-c2nnn[nH]2)cc1`, the growth inhibition was found to be 16.4%.

For `CN1CCN(c2nccc3[nH]c(-c4cccc(F)c4)cc23)CC1`, the growth inhibition worked out at 58.4%.

Take `COc1ccc(C2CC(c3cccs3)=NN2C(=O)c2ccco2)cc1OC` (stereo unspecified): the growth inhibition came to 89.5%.

With `CC1CS(=O)(=O)CCN1/N=C/c1ccc([N+](=O)[O-])o1` (stereo unspecified), the growth inhibition stood at 0.769%.

In turn, `Nc1ccc(C(=O)Nc2ccc(-c3nc4ccccc4o3)cc2)cc1` showed a growth inhibition of 18.2%.

`Cc1cc(O)nc(-n2nc(C)cc2C)n1` gave a growth inhibition below 0%.

Compound `Cc1c[nH]c(CCNC(=O)c2cc(-c3ccc(Cl)cc3)cs2)n1` yielded a growth inhibition above 100%.

As to `Nc1ncnc2c1c(Cc1cccc3ccccc13)nn2CC1CCNCC1`, the growth inhibition turned out to be 59.9%.

For `CCCCS(=O)(=O)Nc1ccc2cnn(C)c2c1`, the growth inhibition is below 0%.

As for `COc1ccc2nccc(NC(=O)C3CCN(CCc4ccc(Cl)cc4)CC3)c2n1`, the growth inhibition came to 30.5%.

`Cc1noc(C)c1C(=O)N1CCCC(c2[nH]c3c(C)cccc3c2-c2ccncc2)C1` (stereo unspecified): the growth inhibition is 95.3%.

For `FC(F)(F)c1cccc(-c2nc3c(NCc4ccncc4)nccc3[nH]2)c1`, the growth inhibition was above 100%.

As for `CCOc1ccc(-c2nc(NC(=O)CS(=O)(=O)c3ccccc3)sc2C)cc1`, the growth inhibition was determined as 95.3%.

Consider `O=C(NCCc1ccccc1)c1cc(-c2cccnc2)cnc1NCC1CC1`, for which the growth inhibition was above 100%.

`COc1cc(C2=NCCN2)ccc1-c1cn(-c2cccc(C3=NCCN3)c2)nn1` gave a growth inhibition of 86.7%.

Compound `Cc1ccc2nc(C)c(-c3ccn(Cc4ccccc4)n3)n2c1` registered a growth inhibition of 33.9%.

Regarding `CCN(CC)CCCN1CCN(C(=O)c2cccc(-c3noc(C(F)(F)F)n3)c2)CC1`, the growth inhibition amounted to 84.9%.

`Cc1ccc2[nH]c3c(NCCN(C)C)ncnc3c2c1` gave a growth inhibition of 96.5%.

The compound `C[C@]1(O)C[C@@H](c2nc(-c3ccc4ccc(-c5ccccc5)nc4c3)c3c(N)nccn32)C1` showed a growth inhibition of 34.1%.

With `COC(=O)C1=C(C)NC(C)=C(C(=O)OC(C)C)C1c1cccc2nonc12` (stereo unspecified), the growth inhibition was 24.4%.

`O=S(=O)(c1ccc(Cl)cc1)N1CCN(C(=S)NCc2ccco2)CC1` returned a growth inhibition of 93.6%.

For the compound `O=C(Nc1nnc(-c2ccc(Cl)cc2)o1)c1cccc(C(F)(F)F)c1`, the growth inhibition was found to be 33%.

Regarding `CC1COC2(CCN(c3nc(=O)c4cc(C(F)(F)F)cc([N+](=O)[O-])c4s3)CC2)O1` (stereo unspecified), the growth inhibition came out at 12.6%.

Still in this test, the particulars now being: 5 µM; MM + chorismate end-products (CM screening medium); 72 h.
With `N#CCN(CCCCN1CCN(c2ccc(F)cc2)CC1)C(=O)OCc1ccccc1`, the growth inhibition was determined as 32.3%.

Regarding `COc1cc(OC)cc(C(=O)NCC2Cc3cc(Cl)cc(-c4ccncc4)c3O2)c1` (stereo unspecified), the growth inhibition came out at 93%.

For `CN1CCCC1CCO[C@](C)(c1ccccc1)c1ccc(Cl)cc1` (stereo partly specified), the growth inhibition amounted to 98%.

As for `O=C(C1CCN(c2cc(-n3cccc3)ncn2)CC1)N1CCc2ccccc2C1`, the growth inhibition was found to be 4.91%.

Take `Brc1cncc(-c2cc(NCCCn3ccnc3)nc(-c3ccccc3)n2)c1`: the growth inhibition came to 91.2%.

In the case of `O=C(NC1CCCCC1)N1CCN(Cc2ccc3c(c2)OCO3)CC1`, the growth inhibition is below 0%.

On to `CCNC(=O)C(C)Nc1nc(-c2cccnc2)nc2sc(C)c(C)c12` (stereo unspecified), for which the growth inhibition was 16.8%.

Turning to `CN(C)c1cc(NC(=O)Nc2ccccc2)c2ccccc2n1`, the growth inhibition came out at 88.6%.

For `Nc1ncnc2c1ncn2C[C@@H](O)[C@@H](O)C(=O)O`, the growth inhibition was 48.6%.

Regarding `CCOC(=O)NC(=O)c1ccsc1NC(=O)c1nc2ccccc2s1`, the growth inhibition is below 0%.

For `O[C@@H](c1cc(C(F)(F)F)nc2c(C(F)(F)F)cccc12)[C@H]1CCCCN1`, the growth inhibition was 91.5%.

Take `Cc1ccccc1CN1CCC(O)(c2ccc(Cl)c(C(F)(F)F)c2)CC1`: the growth inhibition is 82.6%.

For `CC(=O)NCC1CN(c2ccc(-c3ccc(CO)cc3)c(F)c2)C(=O)O1` (stereo unspecified), the growth inhibition is 31.4%.

For the compound `CCOc1ccc2cc(-c3nn(C(C)(C)C)c(N)c3C(N)=O)cnc2c1`, the growth inhibition was found to be 3.3%.

Regarding `c1ccc2c(c1)CN(CC1CC1)CC1(CCN(Cc3c[nH]c4cnccc34)CC1)O2`, the growth inhibition stood at 93.1%.

For the compound `COc1ccc(C2=NN(C3CCCCCC3)C(=O)[C@@H]3CC=CC[C@H]23)cc1OCCCCOc1ccc(-c2nnn[nH]2)cc1`, the growth inhibition was 44.9%.

On to `CN1CCN(c2nccc3[nH]c(-c4cccc(F)c4)cc23)CC1`, for which the growth inhibition was found to be 99%.

For the compound `COc1ccc(C2CC(c3cccs3)=NN2C(=O)c2ccco2)cc1OC` (stereo unspecified), the growth inhibition is 91.4%.

For the compound `CC1CS(=O)(=O)CCN1/N=C/c1ccc([N+](=O)[O-])o1` (stereo unspecified), the growth inhibition is below 0%.

For `Nc1ccc(C(=O)Nc2ccc(-c3nc4ccccc4o3)cc2)cc1`, the growth inhibition stood at 55.7%.

For the compound `Cc1cc(O)nc(-n2nc(C)cc2C)n1`, the growth inhibition is below 0%.

`Cc1c[nH]c(CCNC(=O)c2cc(-c3ccc(Cl)cc3)cs2)n1`: the growth inhibition was determined as 97.3%.

For `Nc1ncnc2c1c(Cc1cccc3ccccc13)nn2CC1CCNCC1`, the growth inhibition was 19.1%.

As for `CCCCS(=O)(=O)Nc1ccc2cnn(C)c2c1`, the growth inhibition worked out at 13.4%.

Turning to `COc1ccc2nccc(NC(=O)C3CCN(CCc4ccc(Cl)cc4)CC3)c2n1`, the growth inhibition turned out to be 42.1%.

Take `Cc1noc(C)c1C(=O)N1CCCC(c2[nH]c3c(C)cccc3c2-c2ccncc2)C1` (stereo unspecified): the growth inhibition is 92.6%.

Consider `FC(F)(F)c1cccc(-c2nc3c(NCc4ccncc4)nccc3[nH]2)c1`, for which the growth inhibition turned out to be 95.4%.

Consider `CCOc1ccc(-c2nc(NC(=O)CS(=O)(=O)c3ccccc3)sc2C)cc1`, for which the growth inhibition turned out to be 95.3%.

Turning to `O=C(NCCc1ccccc1)c1cc(-c2cccnc2)cnc1NCC1CC1`, the growth inhibition came to 59.2%.

As to `COc1cc(C2=NCCN2)ccc1-c1cn(-c2cccc(C3=NCCN3)c2)nn1`, the growth inhibition is above 100%.

Regarding `Cc1ccc2nc(C)c(-c3ccn(Cc4ccccc4)n3)n2c1`, the growth inhibition is 36.8%.

`CCN(CC)CCCN1CCN(C(=O)c2cccc(-c3noc(C(F)(F)F)n3)c2)CC1`: the growth inhibition came to 95.3%.

On to `Cc1ccc2[nH]c3c(NCCN(C)C)ncnc3c2c1`, for which the growth inhibition amounted to 98.1%.

As to `C[C@]1(O)C[C@@H](c2nc(-c3ccc4ccc(-c5ccccc5)nc4c3)c3c(N)nccn32)C1`, the growth inhibition was 53.2%.

Consider `COC(=O)C1=C(C)NC(C)=C(C(=O)OC(C)C)C1c1cccc2nonc12` (stereo unspecified), for which the growth inhibition worked out at 28.3%.

Consider `O=S(=O)(c1ccc(Cl)cc1)N1CCN(C(=S)NCc2ccco2)CC1`, for which the growth inhibition came to 94.3%.

As for `O=C(Nc1nnc(-c2ccc(Cl)cc2)o1)c1cccc(C(F)(F)F)c1`, the growth inhibition was 42.7%.

For the compound `CC1COC2(CCN(c3nc(=O)c4cc(C(F)(F)F)cc([N+](=O)[O-])c4s3)CC2)O1` (stereo unspecified), the growth inhibition was 14.7%.
